Measurements reported in PubChem BioAssay (EPA / NIEHS).
Calls of active or inactive are those of the source. How the source made its calls: active means hit-call score of the fitted dose curve at least 0.9, where 1 is the maximum; inactive means score below 0.9.

Key:
Settings in all cases: mRNA level, 48 h; actives raise or lower the signal
[1] = read-out: Apolipoprotein A-V (APOA5) gene, APOA5 (gene 116519); assay: LTEA_HepaRG_APOA5: Life Technologies and Expression Analysis (LTEA) Assay for Apolipoprotein A-V (APOA5) gene using HepaRG (AID 2283474)
Summary of the method: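 APOA5 transcript levels were quantified by qRT-PCR, normalized to three housekeeping genes, after 48 h chemical treatment of HepaRG cells (8 points, 100 uM maximum, half-log steps, 0.5% DMSO). Curves fitted in both directions against vehicle.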

[2] = read-out: Apoptosis regulator Bcl-2 (Homo sapiens) (UniProt P10415); assay: LTEA_HepaRG_BCL2: Life Technologies and Expression Analysis (LTEA) Assay for Bcl-2 gene using HepaRG (AID 2283475);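 further: BCL2 transcript by TaqMan qRT-PCR normalised to ACTB GAPDH and POLR2A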
Summary of the method: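 Expression change of BCL2 mRNA in HepaRG after 48 h dosing, quantified by TaqMan qRT-PCR against three endogenous controls. Concentration-response used eight points up to 100 uM, vehicle 0.5% DMSO.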

[3] = read-out: Cytochrome P450 (CYP24A1), CYP24A1 (gene 1591); assay: LTEA_HepaRG_CYP24A1: Life Technologies and Expression Analysis (LTEA) Assay for Cytochrome P450 (CYP24A1) using HepaRG (AID 2283478)
Summary of the method: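 mRNA of CYP24A1 quantified by TaqMan qRT-PCR (ACTB/GAPDH/POLR2A normalization) after 48 h chemical exposure of HepaRG cells, top concentration 100 uM, half-log steps, 0.5% DMSO vehicle, duplicates. Curves fitted bidirectionally against DMSO baseline.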

[4] = read-out: Cytochrome P450 (CYP2B6), CYP2B6 (gene 1555); assay: LTEA_HepaRG_CYP2B6: Life Technologies and Expression Analysis (LTEA) Assay for Cytochrome P450 (CYP2B6) using HepaRG (AID 2283481)
Summary of the method: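 CYP2B6 transcript level quantified by qRT-PCR against three housekeeping genes, fitted bidirectionally relative to DMSO. HepaRG cultures received chemicals for 48 h, 8-point half-log series from 100 uM in 0.5% DMSO, duplicate wells, serum-free induction medium.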

[5] = read-out: Cytochrome P450 2C19 (Homo sapiens) (UniProt P33261); assay: LTEA_HepaRG_CYP2C19: Life Technologies and Expression Analysis (LTEA) Assay for CYP2C19 using HepaRG (AID 2283482)
Summary of the method: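 CYP2C19 transcript levels by qRT-PCR, normalized to three housekeeping genes, in HepaRG cells after 48 h chemical exposure. Eight-point half-log series topping at 100 uM, 0.5% DMSO vehicle. Increases and decreases both fitted against DMSO.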

CYP2C8 (gene 1558) = assay: LTEA_HepaRG_CYP2C8: Life Technologies and Expression Analysis (LTEA) Assay for CYP2C8 using HepaRG (AID 2283483)
Summary of the method: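 Differentiated human HepaRG cells were exposed for 48 h in serum-free induction medium to eight half-log concentrations up to 100 uM in 0.5% DMSO, in duplicate. CYP2C8 mRNA was measured by TaqMan qRT-PCR, normalized to ACTB, GAPDH and POLR2A, and fitted bidirectionally against DMSO.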

CYP2C9 (gene 1559) = assay: LTEA_HepaRG_CYP2C9: Life Technologies and Expression Analysis (LTEA) Assay for CYP2C9 using HepaRG (AID 2283484)
Summary of the method: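 Differentiated human HepaRG cells were exposed 48 h in serum-free induction medium to eight half-log concentrations up to 100 uM in 0.5% DMSO. CYP2C9 mRNA was measured by qRT-PCR, normalized to ACTB, GAPDH and POLR2A, and fitted bidirectionally against DMSO.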

CYP2E1 (gene 1571) = assay: LTEA_HepaRG_CYP2E1: Life Technologies and Expression Analysis (LTEA) Assay for CYP2E1 using HepaRG (AID 2283485)
Summary of the method: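 Differentiated HepaRG cells were treated in duplicate for 48 h with chemicals in 0.5% DMSO, from 100 uM downward in half-log dilutions. RNA was then analysed by qRT-PCR for CYP2E1 induction or loss.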

CYP4A11 (gene 1579) = assay: LTEA_HepaRG_CYP4A11: Life Technologies and Expression Analysis (LTEA) Assay for CYP4A11 using HepaRG (AID 2283486)
Summary of the method: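 Readout is CYP4A11 transcript level by qRT-PCR, normalized to three housekeeping genes and fitted bidirectionally against 0.5% DMSO. Human HepaRG cells were treated 48 h, in duplicate, with an 8-point half-log series topping at 100 uM.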

[6] = read-out: Cytochrome P450 3A4 (Homo sapiens) (UniProt P08684); assay: LTEA_HepaRG_CYP3A4: Life Technologies and Expression Analysis (LTEA) Assay for CYP3A4 using HepaRG (AID 2283487)
Summary of the method: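 In a human hepatic line (HepaRG), duplicate wells were treated 48 h with up to 100 uM chemical in half-log dilutions. Endpoint: CYP3A4 mRNA induction or loss relative to 0.5% DMSO vehicle, by qRT-PCR.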

[7] = read-out: DNA damage-inducible transcript 3 (DDIT3), DDIT3 (gene 1649); assay: LTEA_HepaRG_DDIT3: Life Technologies and Expression Analysis (LTEA) Assay for DNA damage-inducible transcript 3 (DDIT3) using HepaRG (AID 2283488)
Summary of the method: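 Changes in DDIT3 transcript, in either direction relative to 0.5% DMSO vehicle, were quantified by TaqMan qRT-PCR after 48 h chemical exposure of HepaRG cells at 8 concentrations, maximum 100 uM.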

[8] = read-out: Pro-epidermal growth factor (Homo sapiens) (UniProt P01133); assay: LTEA_HepaRG_EGF: Life Technologies and Expression Analysis (LTEA) Assay for Epidermal growth factor (EGF) using HepaRG (AID 2283489)
Summary of the method: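 EGF transcript measured by Fluidigm TaqMan qRT-PCR with three housekeeping genes for normalization, 48 h after dosing HepaRG cultures in duplicate (top 100 uM, half-log steps, 0.5% DMSO vehicle). Gain or loss relative to DMSO fitted.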

[9] = read-out: Early growth response protein 1 (EGR1) transcription factor, EGR1 (gene 1958); assay: LTEA_HepaRG_EGR1: Life Technologies and Expression Analysis (LTEA) Assay for Early growth response protein 1 (EGR1) transcription factor using HepaRG (AID 2283490)
Summary of the method: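 Differentiated human HepaRG cells in serum-free induction medium were exposed in duplicate for 48 h to eight concentrations (top 100 uM, half-log steps) in 0.5% DMSO. EGR1 mRNA was quantified by qRT-PCR, normalized to ACTB, GAPDH and POLR2A, and fitted bidirectionally versus DMSO.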

[10] = read-out: Ezrin (EZR), EZR (gene 7430); assay: LTEA_HepaRG_EZR: Life Technologies and Expression Analysis (LTEA) Assay for Ezrin (EZR) using HepaRG (AID 2283491)
Summary of the method: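 Gain or loss of EZR mRNA is scored relative to 0.5% DMSO in human HepaRG cultures treated 48 h with test chemicals in duplicate, eight half-log concentrations from 100 uM.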

CYP3A5 (gene 1577) = assay: LTEA_HepaRG_CYP3A5: Life Technologies and Expression Analysis (LTEA) Assay for CYP3A5 using HepaRG (AID 2283493)
Summary of the method: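 mRNA induction or loss of CYP3A5 assessed in HepaRG after 48 h dosing, 100 uM top concentration, duplicate wells; TaqMan qRT-PCR with ACTB, GAPDH, POLR2A normalization; 0.5% DMSO as negative control.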

[11] = read-out: Bcl-2 (BID) gene, BID (gene 637); assay: LTEA_HepaRG_BID: Life Technologies and Expression Analysis (LTEA) Assay for Bcl-2 (BID) gene using HepaRG (AID 2283476)
Summary of the method: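 Gain or loss of BID expression is fitted relative to 0.5% DMSO vehicle. Human HepaRG liver cells received a 48 h chemical exposure over an eight-point concentration range.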

Caspase-3 (Homo sapiens) = Caspase-3 (Homo sapiens) (UniProt P42574); assay: LTEA_HepaRG_CASP3: Life Technologies and Expression Analysis (LTEA) Assay for cysteine-aspartic acid protease (CASP3) using HepaRG (AID 2283477)
Sequence of Caspase-3 (Homo sapiens) (P42574 whole entry, looked up): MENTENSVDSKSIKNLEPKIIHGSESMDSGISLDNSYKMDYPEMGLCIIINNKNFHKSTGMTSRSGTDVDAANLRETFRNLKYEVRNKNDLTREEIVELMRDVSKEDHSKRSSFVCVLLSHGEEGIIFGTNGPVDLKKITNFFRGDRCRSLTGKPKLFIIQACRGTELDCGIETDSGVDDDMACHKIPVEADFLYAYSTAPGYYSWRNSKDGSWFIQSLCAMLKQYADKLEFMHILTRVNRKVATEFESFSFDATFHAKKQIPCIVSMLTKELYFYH
Summary of the method: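 Expression of CASP3 was quantified by TaqMan qRT-PCR against three housekeeping genes (ACTB, GAPDH, POLR2A), bidirectionally versus 0.5% DMSO. HepaRG cultures received compounds in duplicate, top 100 uM with half-log steps, for 48 h in serum-free induction medium.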

[12] = read-out: Cytochrome P450 (CYP1A2), CYP1A2 (gene 1544); assay: LTEA_HepaRG_CYP1A2: Life Technologies and Expression Analysis (LTEA) Assay for Cytochrome P450 (CYP1A2) using HepaRG (AID 2283479)
Summary of the method: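 CYP1A2 transcript measured by TaqMan qRT-PCR against three housekeeping genes after 48-hour chemical exposure of HepaRG cells. Eight-point half-log series topping at 100 uM in 0.5% DMSO, duplicates; gain or loss fitted relative to vehicle.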

[13] = read-out: cysteine-aspartic acid protease (CASP8), CASP8 (gene 841); assay: LTEA_HepaRG_CASP8: Life Technologies and Expression Analysis (LTEA) Assay for cysteine-aspartic acid protease (CASP8) using HepaRG (AID 2283480)
Summary of the method: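 Differentiated human HepaRG cells, plated 48 h then switched to serum-free induction medium, were exposed in duplicate for 48 h to 8 half-log concentrations up to 100 uM in 0.5% DMSO. CASP8 mRNA was quantified by qRT-PCR, normalized to ACTB/GAPDH/POLR2A.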

[14] = read-out: Cytochrome P450 3A7 (Homo sapiens) (UniProt P24462); assay: LTEA_HepaRG_CYP3A7: Life Technologies and Expression Analysis (LTEA) Assay for CYP3A7 using HepaRG (AID 2283492)
Summary of the method: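 CYP3A7 transcript measured by qRT-PCR (ACTB, GAPDH, POLR2A normalization) after 48 h chemical exposure of HepaRG cells in duplicate. Eight half-log concentrations, maximum 100 uM, 0.5% DMSO vehicle; bidirectional curve fitting against DMSO baseline.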

Measured: AC50

Sequence of Cytochrome P450 3A7 (Homo sapiens) (P24462 whole entry, looked up): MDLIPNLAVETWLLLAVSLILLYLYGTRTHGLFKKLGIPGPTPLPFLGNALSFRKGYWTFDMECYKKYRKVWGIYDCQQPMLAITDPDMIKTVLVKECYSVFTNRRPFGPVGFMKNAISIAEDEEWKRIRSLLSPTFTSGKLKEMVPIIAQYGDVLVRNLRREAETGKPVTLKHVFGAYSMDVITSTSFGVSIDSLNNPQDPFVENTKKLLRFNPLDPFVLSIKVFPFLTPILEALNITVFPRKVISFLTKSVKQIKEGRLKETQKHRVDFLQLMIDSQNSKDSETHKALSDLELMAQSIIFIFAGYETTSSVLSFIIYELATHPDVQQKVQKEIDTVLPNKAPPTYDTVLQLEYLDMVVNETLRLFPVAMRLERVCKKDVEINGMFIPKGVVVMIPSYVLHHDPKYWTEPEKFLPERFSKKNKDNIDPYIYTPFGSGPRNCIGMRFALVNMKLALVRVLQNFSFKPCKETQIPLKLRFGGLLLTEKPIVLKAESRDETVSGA
Sequence of Apoptosis regulator Bcl-2 (Homo sapiens) (P10415 whole entry, looked up): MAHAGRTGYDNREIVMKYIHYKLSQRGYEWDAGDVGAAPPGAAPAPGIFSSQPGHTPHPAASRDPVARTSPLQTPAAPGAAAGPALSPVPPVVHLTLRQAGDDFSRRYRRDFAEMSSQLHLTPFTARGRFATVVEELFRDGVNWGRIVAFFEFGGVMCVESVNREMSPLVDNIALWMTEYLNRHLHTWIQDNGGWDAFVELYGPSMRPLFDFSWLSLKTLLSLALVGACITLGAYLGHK
Sequence of Cytochrome P450 3A4 (Homo sapiens) (P08684 whole entry, looked up): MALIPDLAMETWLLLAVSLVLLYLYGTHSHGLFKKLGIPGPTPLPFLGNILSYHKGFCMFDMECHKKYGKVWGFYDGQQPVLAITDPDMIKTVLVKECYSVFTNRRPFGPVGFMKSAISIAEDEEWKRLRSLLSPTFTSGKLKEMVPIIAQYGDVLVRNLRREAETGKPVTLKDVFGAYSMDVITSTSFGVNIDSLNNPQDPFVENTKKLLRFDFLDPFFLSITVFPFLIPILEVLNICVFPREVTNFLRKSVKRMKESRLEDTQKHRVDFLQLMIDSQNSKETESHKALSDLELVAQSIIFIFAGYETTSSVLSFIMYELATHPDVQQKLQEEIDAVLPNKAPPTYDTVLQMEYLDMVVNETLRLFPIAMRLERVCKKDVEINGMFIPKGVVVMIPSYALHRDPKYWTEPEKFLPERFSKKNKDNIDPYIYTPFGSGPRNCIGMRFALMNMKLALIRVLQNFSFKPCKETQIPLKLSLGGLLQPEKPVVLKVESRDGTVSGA
Sequence of Cytochrome P450 2C19 (Homo sapiens) (P33261 whole entry, looked up): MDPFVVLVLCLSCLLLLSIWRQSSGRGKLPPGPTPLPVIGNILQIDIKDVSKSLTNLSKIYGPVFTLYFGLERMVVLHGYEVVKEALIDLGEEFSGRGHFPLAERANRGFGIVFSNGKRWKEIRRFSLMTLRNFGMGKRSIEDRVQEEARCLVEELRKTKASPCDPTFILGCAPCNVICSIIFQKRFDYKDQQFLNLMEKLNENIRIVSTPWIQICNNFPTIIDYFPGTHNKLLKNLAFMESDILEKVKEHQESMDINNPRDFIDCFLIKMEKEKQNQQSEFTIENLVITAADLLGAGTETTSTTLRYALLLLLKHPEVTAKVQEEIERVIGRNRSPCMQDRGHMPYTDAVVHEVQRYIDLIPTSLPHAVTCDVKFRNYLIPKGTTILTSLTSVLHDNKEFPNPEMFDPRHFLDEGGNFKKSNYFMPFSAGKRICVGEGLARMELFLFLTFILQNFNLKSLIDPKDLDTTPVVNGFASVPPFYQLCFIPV

CC(C)(C)OOC(C)(C)CCC(C)(C)OOC(C)(C)C
not listed: [11] | Caspase-3 (Homo sapiens) | [12] | [13] | [14]
inactive: all other assays above

C[C@]12C=CC3=C4CCC(=O)C=C4CC[C@H]3[C@@H]1CC[C@@H]2O
inactive: [1] | [11] | Caspase-3 (Homo sapiens) | [12] | [13] | [7] | [8] | [10]
active: [2] 14.8 µM | [5] 65.3 µM | CYP2C9 (gene 1559) 50 µM | [6] 0.458 µM

CC(C)(C)OOC(=O)c1ccccc1
not listed: [9] | [12]
inactive: all other assays above

CCNS(=O)(=O)C(F)(F)C(F)(F)C(F)(F)C(F)(F)C(F)(F)C(F)(F)C(F)(F)C(F)(F)F
active: [1] 48.2 µM | CYP2E1 (gene 1571) 48.2 µM | CYP4A11 (gene 1579) 12 µM
not listed: [9] | [12] | [14]
inactive: all other assays above

O=C(Nc1ccccc1)c1ccccc1I
active: [4] 11.1 µM | CYP2C9 (gene 1559) 50 µM | CYP2E1 (gene 1571) 32 µM
not listed: [9] | [12] | [14]
inactive: all other assays above

CN(C)C(=O)Nc1ccc(Cl)cc1
active: [4] 22.5 µM | CYP2E1 (gene 1571) 50 µM
not listed: [9] | [12] | [14]
inactive: all other assays above

[Cl-].[Cl-].[Hg+2]
not listed: [9] | [12] | [14]
inactive: all other assays above

OCCCl
active: [4] 50 µM
not listed: [12] | [14]
inactive: all other assays above

Nc1ccc(N=Nc2ccccc2)cc1
active: [1] 17.7 µM | [11] 50 µM | [13] 17.3 µM | [4] 13.1 µM | [5] 14.4 µM | CYP2C8 (gene 1558) 17.3 µM | CYP2C9 (gene 1559) 14.7 µM | CYP2E1 (gene 1571) 23.7 µM | CYP4A11 (gene 1579) 13.3 µM | [7] 32.4 µM | CYP3A5 (gene 1577) 14.2 µM
inactive: [2] | Caspase-3 (Homo sapiens) | [3] | [8] | [10]

Cc1ccc(N=C=O)cc1N=C=O
active: [2] 23.6 µM | CYP2C9 (gene 1559) 50 µM | CYP2E1 (gene 1571) 31.1 µM | CYP4A11 (gene 1579) 20.8 µM | [7] 13.3 µM
not listed: [9] | [12]
inactive: all other assays above

CNC(=O)Oc1cccc2c1OC(C)(C)C2
active: [4] 3.94 µM | [5] 17.4 µM | CYP2E1 (gene 1571) 23.7 µM | [6] 6.81 µM
not listed: [12] | [14]
inactive: all other assays above

CO[C@@H]1[C@H](OC(=O)NC(=O)CCl)CC[C@]2(CO2)[C@H]1[C@@]1(C)O[C@@H]1CC=C(C)C
active: [4] 0.0683 µM
not listed: [9] | [12]
inactive: all other assays above

CN(C)c1ccc(C(=O)c2ccc(N(C)C)cc2)cc1
active: [2] 8.06 µM | [4] 12.2 µM | CYP2E1 (gene 1571) 50 µM | CYP4A11 (gene 1579) 50 µM
not listed: [6] | [9] | [12]
inactive: all other assays above

Brc1ccc(Oc2ccccc2)cc1
active: [4] 78.1 µM
not listed: [9] | [12]
inactive: all other assays above

CC(O)CCO (centres undefined)
not listed: [9] | [12]
inactive: all other assays above
